# Shown are actives, neighbours in structure and some others; about 18% of the full set was active somewhere.
# TDP1 cell noCPT – qHTS for Inhibitors of human tyrosyl-DNA phosphodiesterase 1 (TDP1): qHTS in cells in absence of CPT; DT40 Tdp1-/- hTDP1 cells, no CPT, ATP luminescence, 48 h; Potency, µM (doses to about 46.2 µM), most hits filed as inhibitors; 15% of 420,000 active; AID 686978, 2013; note: nearly all actives have a fitted effect of over 55% in size
#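 Stably hTDP1-transfected Tdp1-null chicken DT40 cells were treated with library compounds minus camptothecin and grown for at least 48 hr at 37 °C, after which cellular ATP was quantified by luminescence.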
# TDP1 cell CPT – qHTS for Inhibitors of human tyrosyl-DNA phosphodiesterase 1 (TDP1): qHTS in cells in presence of CPT; chicken DT40 Tdp1-/-;hTDP1 cells + 20 nM CPT, ATP luminescence, 48 h; Potency, µM (highest dose often 46.2 µM), usual class: inhibitors; 12% of 420,000 active; AID 686979, 2013; note: nearly all actives have a fitted effect of over 55% in size
#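 Cell growth measured by CellTiter-Glo luminescence after a minimum 48 h, 37 C compound exposure with 20 nM CPT in Tdp1-knockout DT40 cells stably expressing hTDP1, seeded 400/well; qHTS titration format.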
# GCN5L2 inh – qHTS Assay for Inhibitors of GCN5L2; AID 504327, 2011; GCN5L2 HAT assay, ThioGlo1 CoA-SH fluorescence; Histone acetyltransferase KAT2A (Homo sapiens), Q92830; 0.21% of 390,000 active; Potency, µM (series often up to 58.9 µM), most hits filed as inhibitors
#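 ThioGlo1-coupled HAT assay: 20nM GCN5L2, 70uM acetyl-CoA, 75uM H3(1-25) peptide, pH 7.5. Fluorescence read at 340/540nm at start and after 20 min at room temperature.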
# TDP1 block – qHTS Assay for Inhibitors of Tyrosyl-DNA Phosphodiesterase (TDP1); Tyrosyl-DNA phosphodiesterase 1 (Homo sapiens), Q9NUW8; Potency, µM (series often up to 130 µM), most hits filed as inhibitors; 0.28% of 350,000 active; recombinant TDP1, AlphaScreen DNA substrate cleavage; note: nearly all actives have a fitted effect of over 40% in size
#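 Recombinant human Tdp1 (E. coli-expressed, 1 nM final) preincubated with compounds 15 min at room temperature, then 5'-biotin/3'-phosphotyrosine-FITC DNA substrate (15 nM final) added for 5 min. AlphaScreen beads (10 ug/ml final) added 10 min; cleavage lowers signal.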
# PLK1 PBD inh – qHTS for Inhibitors of PLK1-PDB (polo-like kinase 1 - polo-box domain): Primary Screen; Plk1 PBD binding of FITC phosphopeptide, fluorescence polarization; Serine/threonine-protein kinase PLK1 (Homo sapiens), P53350; 2.8% of 360,000 active; Potency, µM, hits mostly inhibitors; note: series mostly up to about 57 µM; nearly all actives have a fitted effect of over 65% in size
# VDR inh – Inhibitors of the vitamin D receptor (VDR): qHTS; Vitamin D3 receptor (Homo sapiens), P11473; VDR-SRC2-3 peptide fluorescence polarization, 2 h; Potency, µM, hits mostly inhibitors; 0.93% of 400,000 active
# Target sequence (P11473 whole entry, looked up): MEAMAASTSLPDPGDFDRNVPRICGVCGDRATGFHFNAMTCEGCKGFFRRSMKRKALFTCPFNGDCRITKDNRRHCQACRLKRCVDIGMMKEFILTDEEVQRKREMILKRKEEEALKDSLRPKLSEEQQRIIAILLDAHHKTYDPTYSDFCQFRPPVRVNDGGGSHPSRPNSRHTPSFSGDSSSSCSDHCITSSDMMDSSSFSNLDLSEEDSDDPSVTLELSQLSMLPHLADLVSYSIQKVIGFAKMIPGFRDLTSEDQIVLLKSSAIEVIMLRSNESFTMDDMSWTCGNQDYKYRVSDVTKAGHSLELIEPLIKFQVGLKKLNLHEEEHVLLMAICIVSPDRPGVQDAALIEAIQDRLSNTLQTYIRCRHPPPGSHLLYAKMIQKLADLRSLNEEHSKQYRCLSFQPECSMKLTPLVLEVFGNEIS
#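 The screen uses fluorescence polarization to detect compounds that interfere with recruitment of the SRC2-3 coactivator peptide to VDR; plates are read after 2 h at room temperature.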
# Numbers stand for hits; 0 = inactive; ? = inconclusive; - = no result given; [ ] = dose if it differs, or a comment. Calls come from the whole dose curve; as a rule, active = well fitted curve in the direction sought with a large enough effect; inconclusive = small, poorly fitted or top-dose-only effect, or another doubt; inactive = no such curve, though single readings can be large; an effect the other way counts as inactive or inconclusive.
SMILES,TDP1 cell noCPT,TDP1 cell CPT,GCN5L2 inh,TDP1 block,PLK1 PBD inh,VDR inh
CCn1c(=O)c(CCC(=O)NCCN2CCOCC2)c(C)c2c(C)nn(-c3cccc(C)c3)c21,16.4µM,?,0,0,0,0
Cc1ccc(-n2c(-c3ccccc3)c[n+]3c2CCc2ccccc2-3)c(C)c1,0.037µM,0.21µM,0,0,0,0
C[C@@](N)(C(=O)O)[C@@H]1C[C@@H]1C(=O)O,0,0,0,0,-,0
COc1ccc(NC(=O)CSC2=Nc3ccccc3C3=NC(CCC(=O)NC4CCCCC4)C(=O)N23)cc1 (stereo not given),0,?,0,0,-,0
O=S(=O)(c1ccccc1)N1CCC2(CCN(c3ccc(-c4ccccc4)cc3)CC2)CC1,0,?,0,-,-,0
CCc1ccc(NC(=O)c2ccc(NS(=O)(=O)c3c(C)noc3C)cc2)cc1,?,?,0,0,-,0
C=CCC(NCc1ccccc1)c1ccc(Cl)cc1 (stereo not given),13µM,?,0,0,0,0
CCOC(=O)c1cccc(NC(=O)c2cc3ccccc3o2)c1,?,8.2µM,0,-,0,0
Cc1ccc(NC(=O)Nc2cccc([N+](=O)[O-])c2)cc1F,16µM,?,0,0,0,0
COc1ccc(CC(=O)Nc2ccc(N3CCCC3)c(C)c2)cc1,?,?,0,0,0,0
Cc1cc(C)c2c(CC(=O)N(Cc3ccc(N(C)C)cc3)Cc3ccco3)coc2c1,21µM,15µM,0,0,-,0
NCCC1CCCC(CCN)N1 (stereo not given),0,0,0,0,0,0
COc1ccc(C(=O)c2ccc(N(C)C)cc2)c2ccccc12,1.5µM,1µM,0,0,0,0
COc1ccc(C(=O)c2c(-c3ccc(OC)cc3)oc3ccc(-c4ccc(OC)nc4)cc23)cc1,?,?,-,-,0,0
Cc1ccc(C(=O)NNC(=O)c2ccc(S(=O)(=O)N(C)c3ccccc3)cc2)cc1,0,0,0,0,0,0
COc1ccc(C2C=C(c3cccc(OC)c3)Nc3c(C(=O)Nc4ccccc4)cnn32)cc1 (stereo not given),?,?,0,0,-,0
O=S(=O)(Cc1ccccc1)NCCc1cccc(Cl)c1,0,0,0,0,0,0
CC(=O)OCC1OC(C#Cc2ccc(Cl)cc2)C=CC1OC(C)=O (stereo not given),-,-,-,0[21 µM],-,-
COC(=O)c1c(C)[nH]c(C(=O)OC(C)C(=O)N(C)C2CCCCC2)c1C (stereo not given),16.4µM,?,0,-,0,0
Cc1ccc(Nc2nc(C)c(NC(=O)c3ccc(C)cc3)c(Nc3ccc(C)cc3)n2)cc1,4.6µM,6.5µM,0,0,-,0
O=C1c2oc3ccccc3c(=O)c2C(c2ccc(O)cc2)N1Cc1ccc2c(c1)OCO2 (stereo not given),0,0,0,0,-,0
CCOC(=O)c1[nH]c2cc3c(cc2c1NC(=O)CN1CCc2ccccc2C1)OCO3,11.6µM,16.4µM,0,0,0,0
Oc1ccc(C[C@H]2CNCCN2CCC23CC4CC(CC(C4)C2)C3)cc1,16.4µM,18.4µM,0,0,0,0
CC1CCN(S(=O)(=O)c2ccc3c(ccn3CCC(=O)NCc3ccccc3F)c2)CC1,?,16.4µM,0,0,-,0
Cc1ccc(F)c(C2C3C=CCCC3(C)C(=O)N2Cc2ccccc2)c1 (stereo not given),-,-,-,0,-,0
CN(C[C@H](Cc1ccccc1)N(CCN(CCc1ccccc1)N=O)N=O)N=O,?,?,0,0,0,0
CN(C(=O)Cn1nc(Cc2cccnc2)c2ccccc2c1=O)c1cccc(C(F)(F)F)c1,0,0,0,0,-,0
CC(C)NC(=S)N/N=C/c1c[nH]c2ccccc12,3.7µM,4.6µM,0,0,0,0

# Source: PubChem (National Center for Advancing Translational Sciences (NCATS))
